hDAT+cocaine: modulates human dopamine transporter uptake under cocaine; Q01959; LLC-PK1 hDAT cells, [14C]-dopamine uptake with cocaine IC80; actives deviate in either direction; B-score at 10 µM; actives 1.3% (n = 110,000);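 active means Z score or B-score, a plate-position-corrected score, falls beyond the plate's 99.7% confidence bounds, in either direction; inactive means both scores lie inside the 99.7% bounds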;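 further: scored against the spread of the other compound wells on the same plate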
CYP2C9 inhib: inhibitors of human CYP2C9; P11712; CYP2C9 Supersomes, luciferin-H conversion, luminescence; AID 777; inhibition, % at 5 µM; actives 20% (n = 96,000);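 active means blocking of liver enzyme CYP2C9 beyond about 50% at 5 µM, limit read from the data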
CYP2C19 inh: blocks human cytochrome P450 2C19. P33261. CYP2C19 Supersomes, luciferin-H EGE luminescence, 30 min. inhibition, % at 5 µM. actives 21% (n = 96,000);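 active means CYP2C19 inhibition above a set limit at 5 µM in the primary screen, cut at about 50% in these data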;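 further: plate controls were negative control wells for no effect and 2.5 mM tranylcypromine positive control for full effect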
CYP2C9 activ: CYP2C9 (human) activation; actives 1.4% (n = 96,000); activation factor at 5 µM; P11712; AID 1024; recombinant CYP2C9, luciferin-H conversion, luminescence; hits give high values; factor 1 = untreated enzyme, 0 = blocked;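 active means activation factor of 2 or more for CYP2C9 at a 5 µM dose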;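 further: 0 = sulfaphenazole-blocked wells and 1 = vehicle-only wells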
D1 allo mod: allosteric modulators of human D1 dopamine receptor. P21728. HEK293 D1, CRE-luciferase, dopamine EC30 potentiation; actives deviate in either direction. B-score at 10 µM. actives 5.9% (n = 58,000). AID 641;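 active means luminescence count or its row- and column-corrected plate score outside the 99.7% band of the plate's sample wells, on either side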
Target sequence (P21728 whole entry, looked up): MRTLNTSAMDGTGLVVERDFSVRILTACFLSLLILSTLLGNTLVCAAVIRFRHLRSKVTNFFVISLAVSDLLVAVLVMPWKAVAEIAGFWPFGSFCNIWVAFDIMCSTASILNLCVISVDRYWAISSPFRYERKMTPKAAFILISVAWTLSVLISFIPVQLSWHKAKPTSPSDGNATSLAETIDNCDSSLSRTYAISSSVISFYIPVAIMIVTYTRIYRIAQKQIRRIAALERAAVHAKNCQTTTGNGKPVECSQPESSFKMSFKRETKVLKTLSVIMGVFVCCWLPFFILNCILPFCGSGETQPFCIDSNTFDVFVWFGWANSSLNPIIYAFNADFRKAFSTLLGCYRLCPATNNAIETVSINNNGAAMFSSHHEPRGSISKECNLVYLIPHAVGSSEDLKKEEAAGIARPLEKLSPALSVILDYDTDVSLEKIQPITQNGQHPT
CYP2C19 activ: activators of human cytochrome P450 2C19. recombinant CYP2C19, luciferin-H EGE luminescence; hits give high values; 0 = fully inhibited enzyme, 1 = untreated enzyme. activation factor at 5 µM. 96,000 tested, under 10 active;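 active means activation factor of at least 2 at 5 µM in the primary screen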;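 further: 0 = wells with 2.5 mM tranylcypromine and 1 = vehicle-only wells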
The depositor's hits bear a star; x = no result given. Compounds with a hit are over-represented: about 28% of the library has one in this group of screens.

SMILES	hDAT+cocaine	CYP2C9 inhib	CYP2C19 inh	CYP2C9 activ	D1 allo mod	CYP2C19 activ
CCSCCOC(=O)C1=C(C)NC(=O)NC1c1cccc(OC)c1OC (stereo not given)	0.96	27	80*	0.7	0.3	0.2
COc1cccc(Nc2ncnc3nc[nH]c23)c1	0.013	16	12	0.8	x	0.9
CCN(CCCNC(=O)c1cn(CC)c2ccc(S(=O)(=O)N(C)C)cc2c1=O)c1cccc(C)c1	1.7	77*	42	0.2	2.8	0.6
CC1=C(C(=O)Nc2ccccc2)C(c2ccc(C)o2)N2C(=O)CSC2=N1 (stereo not given)	-0.21	46	64*	0.5	-0.78	0.4
CC1(C)CC(=O)C2=C(C1)OC1=C(C(=O)CC(C)(C)C1)C2c1ccc(O)cc1O	-1.1	-147	20	2.5*	-2	0.8
S=c1nc(-c2ccccc2Br)[nH][nH]1	-1.1	x	x	x	x	x
CC(C)CCC(C)N=Cc1c(O)n(Cc2ccccc2)c(=O)c2ccccc12 (stereo not given)	0.27	86*	-4	0.1	x	1
CC(/C=C1\SC(=S)N(NC(=O)c2ccc(C)cc2)C1=O)=C\c1ccccc1	-0.01	61*	18	0.4	x	0.8
Cc1c([C@H]2[C@@H](CC#N)C2(C)C)c2ccccc2n1C	0.69	-1	24	1	x	0.8
CC1CC(C)CN(c2nc3c(c(=O)n(C)c(=O)n3C)n2CCSc2nc3ccccc3o2)C1 (stereo not given)	x	x	x	x	-0.21	x
CCOc1ccc(-c2csc(C3COc4ccccc4O3)n2)cc1 (stereo not given)	-0.13	x	x	x	x	x
O=C(c1cn(-c2ccccc2)nc1-c1cccs1)N1CCN(c2ccccc2)CC1	0.19	98*	96*	0	x	0
O=C(NCc1cccc(Br)c1)C1CC(c2ccccc2C(F)(F)F)=NO1 (stereo not given)	-0.12	x	x	x	x	x
Cc1cccc(N(C(=O)c2csnn2)C(C(=O)NC(C)(C)C)c2cccs2)c1 (stereo not given)	-0.13	7	31	0.9	x	0.7
Cc1ccc2cc(C(c3nnnn3C3CCCC3)N3CCN(c4ccc(F)cc4)CC3)c(=O)[nH]c2c1 (stereo not given)	3.7*	x	x	x	-0.52	x
Cc1ccc(-c2nnn(CC(=O)NC3CCN(Cc4ccccc4)CC3)n2)cc1	-0.097	x	x	x	x	x
CCCCCCN(C(=O)CCCCCN1C(=O)NC(c2ccc(-c3ccccc3)cc2)C(C(=O)OCc2ccccc2)=C1C)C(C(=O)NCCCC)c1cccc(C(=O)OC)c1 (stereo not given)	-0.29	x	x	x	x	x
COC(=O)CC1SC(=O)NC1=Nc1cccc(C)c1 (stereo not given)	-0.17	12	12	0.9	x	0.9
CC(C)c1nc2oc3c(NCC4CCCO4)ncnc3c2c2c1COC(C)(C)C2 (stereo not given)	1	20	8	0.8	12*	0.9
Cc1nc2ccccc2c2c1C(=O)N(C(C)C)C2=O	0.13	3	70*	1	2.2	0.3
C(=N\c1ncnc2sccc12)/NOCc1ccccc1	0.92	56*	84*	0.4	x	0.2
Cc1cc2oc3c(c(=O)c2cc1C)C(c1cccc(Br)c1)N(Cc1ccco1)C3=O (stereo not given)	1.3	95*	98*	0	x	0
C=CCOc1ccc(CNn2c(C)n[nH]c2=S)cc1OC	0.23	10	61*	0.9	x	0.4
C=CCN1C(=O)C(Cc2ccc(C)cc2)S/C1=N/N=C/c1ccco1 (stereo not given)	0.21	25	5	0.7	x	1
COCCn1c(SCC(N)=O)nc2c(c1=O)SC(C)C2 (stereo not given)	0.46	x	x	x	1.1	x
SMILES	hDAT+cocaine	CYP2C9 inhib	CYP2C19 inh	CYP2C9 activ	D1 allo mod	CYP2C19 activ
COc1ccc(-c2nc(CS(=O)CC(=O)NCc3ccc4c(c3)OCO4)c(C)o2)cc1 (stereo not given)	-1	36	36	0.6	0.12	0.6
C(#Cc1ccccc1)CN1CCN(c2ccccn2)CC1	-1.1	76*	98*	0.2	0.059	0
COc1ccccc1CN1C(=S)SC(C)(C)C1NO (stereo not given)	-0.54	68*	91*	0.3	0.014	0.1
COc1ccnc(CS(=O)c2nc3cc(OC(F)F)ccc3[nH]2)c1OC (stereo not given)	0.23	x	x	x	x	x
CCOC(=O)Cc1csc(NC(=O)CSc2nc(N)c3c(C)c(C)sc3n2)n1	0.72	59*	19	0.4	x	0.8
CCCOC(=O)CSC1=C(C#N)C(c2ccc3c(c2)OCO3)CC(=O)N1 (stereo not given)	0.42	97*	92*	0	x	0.1
CSc1nsc(SCC(=O)N2CCCc3ccccc32)n1	-0.061	80*	99*	0.2	0.93	0
Cc1ccc(NC(=O)CSc2nc3c(c(=O)[nH]2)CCC3)cc1C	1.6	51*	19	0.5	0.077	0.8
COc1ccc(CC(=O)Nc2ccc(-c3noc(COc4ccccc4C)n3)cc2)cc1	0.035	21	10	0.8	-0.64	0.9
Cc1cccc(OCCC(=O)NCC(c2ccccc2)N(C)C)c1 (stereo not given)	-0.031	1	17	1	x	0.8
Cc1onc(-c2ccccc2Cl)c1C(=O)OCn1nnc2ccccc2c1=O	0.75	4	33	1	-0.014	0.7
COc1ccc(C(=O)NCCc2nnc(SCC(=O)Nc3ccccc3C(C)C)n2C)cc1	0.52	30	44	0.7	x	0.6
Cc1ccccc1CN1C(=O)[C@H]2Cc3c([nH]c4ccccc34)C(C)(C)N2C1=O	-0.64	x	x	x	x	x
CCCCC(C(=O)NC1CCCC1)N(Cc1ccco1)C(=O)Cn1nnc(-c2ccc(F)cc2)n1 (stereo not given)	1.3	92*	92*	0.1	x	0.1
O=C(Nc1ccccc1F)c1ccc(-n2cncn2)nc1	x	69*	97*	0.3	x	0
CCOC(=O)CCN(Cc1sccc1C)S(=O)(=O)c1ccc(F)cc1	3.8*	66*	85*	0.3	x	0.1
CCn1c(SCC(=O)c2ccc(Cl)cc2)nnc1-c1ccoc1C	0.28	26	66*	0.7	0.025	0.3
CC1(c2nnc(-c3ccncc3)o2)CC(c2cccc(Cl)c2)=NO1 (stereo not given)	-0.42	x	x	x	x	x
Clc1ccc(N=c2ssnc2Cl)cc1	0.64	x	x	x	x	x
COc1ccc(-c2nnc(SCC(=O)Nc3cc(C)on3)n2C)cc1OC	0.1	-1	5	1	1.8	1
COCCn1c(SCC#N)nnc1-c1ccccc1	-1	30	36	0.7	x	0.6
CCC(C)NC(=O)CSc1nnc(-c2cc(-c3cccs3)nc3ccccc23)o1 (stereo not given)	-0.6	98*	75*	0	x	0.2
O=C(NCCC1=CCCCC1)C1CCCN(S(=O)(=O)c2cnc[nH]2)C1 (stereo not given)	-0.17	66*	96*	0.3	0.0089	0
CS(=O)(=O)N1CCN(CC2CC3C=CC2C3)CC1 (stereo not given)	0.54	-1	5	1	-0.32	1
